The nature of experiment [1]: ATG_E_Box_CIS: Attagene CIS-FACTORIAL HepG2 Assay for human Enhancer Box (E-box) (AID 2282936). The conditions noted are these: HepG2 E-box cis-reporter transcription, actives raise or lower the signal. In outline:
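Cells: HepG2 (human liver), transient MRTU transfection. Exposure 24 h. RNA → oligo(dT) RT → PCR → 6-FAM label → HpaI → CE. Activity fitted both directions relative to DMSO.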

The nature of experiment [2]: ATG_M_61_CIS: Attagene CIS-FACTORIAL HepG2 Assay for M61 Transcription Factor (Internal Marker) (AID 2282937). The conditions noted are these: HepG2 Attagene CIS-FACTORIAL M61 internal marker reporter; actives raise or lower the signal. The essentials: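 Human liver HepG2, transient MRTU transfection (cis promoter elements), 24 h compound. Total RNA → oligo(dT) RT → PCR → FAM label → HpaI → CE. Internal background marker; bidirectional fitting, DMSO = baseline.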

Experiment [3] is described as follows: ATG_EGR_CIS: Attagene CIS-FACTORIAL HepG2 Assay for human Early Growth Response 1 (EGR1) (AID 2282938). The conditions noted are these: HepG2 Attagene CIS-FACTORIAL EGR reporter mRNA; actives raise or lower the signal. In outline: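 Transient transfection of human HepG2 with multiple cis-regulated reporter units, chemical exposure 24 h, total RNA isolated. Reverse transcription, PCR, fluorescent labelling and capillary electrophoresis quantify reporter transcripts; activity fitted bidirectionally against DMSO.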

Experiment [4] in a line: ATG_M_19_CIS: Attagene CIS-FACTORIAL HepG2 Assay for M19 Transcription Factor (Internal Marker) (AID 2282939). To be noted: HepG2 Attagene CIS-FACTORIAL M19 internal marker reporter; actives raise or lower the signal. The essentials: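 Following a 24 h exposure, RNA from transfected HepG2 cells was reverse-transcribed, PCR-amplified with reporter-specific primers, end-labelled with 6-FAM and HpaI-digested before capillary separation. Values represent gain or loss versus DMSO.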

Experiment [5] is described as follows: ATG_Ets_CIS: Attagene CIS-FACTORIAL HepG2 Assay for human Erythroblast Transformation Specific (ETS) (AID 2282941). To be noted: HepG2 ETS cis-reporter transcription, actives raise or lower the signal. In outline: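 HepG2 cells transfected with multiple cis-regulated reporter units measuring endogenous ETS-driven transcription, 24 h after dosing. Reporter mRNA quantified by RT-PCR with capillary electrophoresis; bidirectional fit relative to DMSO.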

The target in experiment [6] is Hepatocyte nuclear factor 3-beta (Homo sapiens) (UniProt Q9Y261). Kind of experiment: ATG_FoxA2_CIS: Attagene CIS-FACTORIAL HepG2 Assay for human Forkhead box A2 (FOXA2) (AID 2282942). The conditions noted are these: HepG2 cis-reporter transcription factor activity, 24 h; actives raise or lower the signal. The essentials: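 Transient MRTU transfection of HepG2 liver cells; 24 h treatment; total RNA → oligo(dT) RT → PCR → FAM primer extension → HpaI cut → CE. Bidirectional fit vs DMSO.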

Experiment [7] is described as follows: ATG_FoxO_CIS: Attagene CIS-FACTORIAL HepG2 Assay for human Forkhead box O (FoxO) (AID 2282943). To be noted: HepG2 Attagene cis-reporter, FoxO element, mRNA; actives raise or lower the signal. In outline:
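HepG2, transient MRTU transfection (cis element, endogenous TFs). Dose 24 h. TriZol RNA → oligo(dT) RT → PCR → 6-FAM primer extension → HpaI cut → CE. Gain/loss vs DMSO.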

Experiment [8] in a line: ATG_GATA_CIS: Attagene CIS-FACTORIAL HepG2 Assay for human GATA Binding Protein (AID 2282944). To be noted: HepG2 GATA cis-element reporter, Attagene multiplex mRNA; actives raise or lower the signal. The essentials:
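DMSO serves as negative control and baseline for bidirectional fitting of reporter mRNA changes. HepG2 cells bearing transiently transfected cis-promoter reporters were exposed 24 h; transcripts detected via RT-PCR and capillary electrophoresis.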

Experiment [9] in a line: ATG_GLI_CIS: Attagene CIS-FACTORIAL HepG2 Assay for human Zinc Finger Protein GLI1 (AID 2282945). The conditions noted are these: HepG2, Attagene cis-factorial reporter mRNA, GLI element; actives raise or lower the signal. In outline:
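Bidirectional curve fits relative to DMSO, using reporter mRNA levels from RT-PCR plus capillary electrophoresis. Cells were HepG2 transiently carrying cis-regulated reporter constructs, harvested 24 h after dosing.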

Experiment [10] addresses Bile acid receptor (Homo sapiens) (UniProt Q96RI1). Kind of experiment: ATG_IR1_CIS: Attagene CIS-FACTORIAL HepG2 Assay for human Nuclear Receptor Subfamily 1 Group H Member 4 (NR1H4), IR1 submotif (AID 2282946). To be noted: IR1 reporter transcription, actives raise or lower the signal. In outline:
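Cells (human HepG2) carry transiently transfected cis-promoter reporter transcription units. Compounds are incubated 24 h, total RNA is reverse-transcribed and amplified, and labelled fragments are resolved by capillary electrophoresis. Curves use DMSO as baseline.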

Experiment [11] can be described thus: ATG_GRE_CIS: Attagene CIS-FACTORIAL HepG2 Assay for human Glucocorticoid Response Elements (GRE) (AID 2282947). The conditions noted are these: HepG2 GRE cis-reporter, Attagene multiplex mRNA; actives raise or lower the signal. In outline: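 Transient MRTU transfection of human HepG2 liver cells; cis-regulated reporters report endogenous factors. 24 h dosing → RNA isolation → RT-PCR → 6-FAM primer extension → HpaI cut → CE fragment analysis. Bidirectional fit, DMSO negative control.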

Experiment [12] is described as follows: ATG_ISRE_CIS: Attagene CIS-FACTORIAL HepG2 Assay for human Interferon Regulatory Factor 1 (IRF1) binding to an Interferon-Stimulated Response Element (ISRE) (AID 2282948). To be noted: HepG2 ISRE cis-reporter (Attagene), mRNA transcription readout; actives raise or lower the signal. The essentials: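 Transiently transfected HepG2 cells carrying cis-element reporter units, dosed 24 hours. Reporter mRNA quantified by RT-PCR, fluorescent primer extension, HpaI digestion and capillary electrophoresis. Bidirectional fitting relative to DMSO.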

Experiment [13] can be described thus: ATG_M_32_CIS: Attagene CIS-FACTORIAL HepG2 Assay for M32 Transcription Factor (Internal Marker) (AID 2282949).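 Also: background control marker of the multiplexed CIS panel rather than a real target.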 To be noted: HepG2 Attagene cis-factorial M32 reporter, mRNA; actives raise or lower the signal. The essentials:
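HepG2 cells transiently transfected with multiplexed cis-regulated reporter units, dosed 24 h. Reporter mRNA quantified by RT-PCR, 6-FAM labelling, HpaI digestion and capillary electrophoresis; bidirectional fit vs DMSO.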

Experiment [14] is described as follows: ATG_M_06_CIS: Attagene CIS-FACTORIAL HepG2 Assay for M06 Transcription Factor (Internal Marker) (AID 2282950). To be noted: HepG2 Attagene CIS-FACTORIAL M06 internal marker reporter; actives raise or lower the signal. The essentials: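 Fluorescence-labelled RT-PCR products from cis-promoter reporter units, cut with HpaI and resolved by capillary electrophoresis, give the signal. Cells are human HepG2, dosed for 24 h. Serves as background control, fitted relative to DMSO.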

Experiment [15] addresses Hypoxia-inducible factor 1-alpha (Homo sapiens) (UniProt Q16665). Kind of experiment: ATG_HIF1a_CIS: Attagene CIS-FACTORIAL HepG2 Assay for human Hypoxia Inducible Factor 1 (HIF1A) (AID 2282951). To be noted: HepG2 Attagene cis-factorial HIF1a reporter transcription; actives raise or lower the signal. The essentials:
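Transient MRTU transfection of human HepG2 liver cells, 24 h compound treatment, then total RNA isolation, oligo(dT) reverse transcription, PCR amplification, fluorescent labelling and capillary electrophoresis of reporter fragments. Gain or loss relative to DMSO.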

Experiment [16] has as its target Hepatocyte nuclear factor 6 (Homo sapiens) (UniProt Q9UBC0). Kind of experiment: ATG_HNF6_CIS: Attagene CIS-FACTORIAL HepG2 Assay for human Hepatocyte Nuclear Factor 6 (HNF6) (AID 2282952). To be noted: HepG2 Attagene cis-factorial HNF6 reporter transcription; actives raise or lower the signal. In outline: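 HepG2 cells transiently transfected with cis-element-driven multiplexed reporter units measuring endogenous transcription factor activity. After 24 h exposure, reporter mRNA quantified by RT-PCR, FAM-labelled fragments and capillary electrophoresis; bidirectional fitting versus DMSO.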

The target in experiment [17] is Heat shock factor protein 1 (Homo sapiens) (UniProt Q00613). The experiment can be described thus: ATG_HSE_CIS: Attagene CIS-FACTORIAL HepG2 Assay for human Heat Shock Transcription Factor 1 (HSE) (AID 2282953). The conditions noted are these: HepG2 HSE cis-reporter, Attagene RNA transcription; actives raise or lower the signal. The essentials:
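After a 24 h incubation with test chemical, transfected HepG2 cells were harvested for RNA; reporter transcripts were measured by RT-PCR and capillary electrophoresis. Values reflect gain or loss of signal relative to DMSO.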

A short description of experiment [18]: ATG_MRE_CIS: Attagene CIS-FACTORIAL HepG2 Assay for human Metal Responsive Element (MRE) (AID 2282954). To be noted: HepG2 MRE cis-reporter transcription, Attagene multiplex; actives raise or lower the signal. The essentials: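 Transient MRTU transfection of HepG2 (FuGene 6); 24 h dosing; total RNA → oligo(dT) RT, PCR, 6-FAM primer extension, HpaI cut, CE. Bidirectional fit vs DMSO.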

Experiment [19] in a line: ATG_PBREM_CIS: Attagene CIS-FACTORIAL HepG2 Assay for human Phenobarbital-responsive Enhancer Module (PBREM) (AID 2282955). To be noted: HepG2 PBREM cis-reporter, Attagene multiplexed transcription; actives raise or lower the signal. In outline: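 Endogenous transcription factors in human liver HepG2 cells drive a PBREM cis-element reporter, whose transcript level after 24 h treatment is quantified by RT-PCR with capillary electrophoresis; activity fitted in both directions against DMSO.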

Experiment [20] deals with Paired box protein Pax-6 (Homo sapiens) (UniProt P26367). The experiment can be described thus: ATG_Pax6_CIS: Attagene CIS-FACTORIAL HepG2 Assay for human Paired Box 6 (PAX6) (AID 2282956). To be noted: HepG2 CIS-FACTORIAL PAX6 reporter transcription, RNA readout; actives raise or lower the signal. The essentials: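 HepG2 cells transiently transfected with cis-promoter-driven multiplexed reporter units sensing endogenous transcription factor activity; 24 h chemical exposure. Reporter mRNA quantified by RT-PCR, 6-FAM labelling, HpaI digestion and capillary electrophoresis; bidirectional fit versus DMSO baseline.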

These results are taken from PubChem BioAssay (EPA / NIEHS).

“And” between values parts separate entries of the source, which are not always exact repeats. Equal entries are not always repeated. More than one record can exist for a structure, and the calls need not agree. The source made the active and inactive calls. The calls were made as follows: active = hit-call score of the fitted dose curve at least 0.9, where 1 is the maximum; inactive = score below 0.9.

Sequence of Hepatocyte nuclear factor 3-beta (Homo sapiens) (Q9Y261 whole entry, looked up): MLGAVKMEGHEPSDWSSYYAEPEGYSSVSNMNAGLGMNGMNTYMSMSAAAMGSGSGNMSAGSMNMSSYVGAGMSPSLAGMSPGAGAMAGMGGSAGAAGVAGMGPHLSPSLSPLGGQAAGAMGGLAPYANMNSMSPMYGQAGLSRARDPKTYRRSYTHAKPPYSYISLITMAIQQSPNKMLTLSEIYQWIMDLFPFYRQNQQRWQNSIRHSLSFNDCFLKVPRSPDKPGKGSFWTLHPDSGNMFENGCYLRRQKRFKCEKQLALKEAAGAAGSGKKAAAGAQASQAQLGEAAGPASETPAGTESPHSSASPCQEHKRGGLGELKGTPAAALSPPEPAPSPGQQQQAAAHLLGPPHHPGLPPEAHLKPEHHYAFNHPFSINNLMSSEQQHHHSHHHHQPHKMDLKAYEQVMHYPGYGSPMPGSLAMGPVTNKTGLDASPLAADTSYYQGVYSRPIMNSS
Sequence of Paired box protein Pax-6 (Homo sapiens) (P26367 whole entry, looked up): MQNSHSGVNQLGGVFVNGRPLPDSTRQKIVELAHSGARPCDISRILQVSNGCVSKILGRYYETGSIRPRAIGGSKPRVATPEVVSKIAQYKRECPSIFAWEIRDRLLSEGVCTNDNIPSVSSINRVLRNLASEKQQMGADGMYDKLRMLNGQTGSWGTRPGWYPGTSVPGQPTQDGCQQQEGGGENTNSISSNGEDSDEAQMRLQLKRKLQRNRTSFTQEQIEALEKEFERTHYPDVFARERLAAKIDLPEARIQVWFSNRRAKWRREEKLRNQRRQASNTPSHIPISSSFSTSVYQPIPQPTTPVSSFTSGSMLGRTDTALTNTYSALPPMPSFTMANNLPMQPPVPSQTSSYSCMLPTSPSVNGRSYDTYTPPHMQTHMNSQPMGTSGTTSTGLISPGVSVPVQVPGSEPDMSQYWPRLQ
Sequence of Hypoxia-inducible factor 1-alpha (Homo sapiens) (Q16665 whole entry, looked up, the tested form may be a part): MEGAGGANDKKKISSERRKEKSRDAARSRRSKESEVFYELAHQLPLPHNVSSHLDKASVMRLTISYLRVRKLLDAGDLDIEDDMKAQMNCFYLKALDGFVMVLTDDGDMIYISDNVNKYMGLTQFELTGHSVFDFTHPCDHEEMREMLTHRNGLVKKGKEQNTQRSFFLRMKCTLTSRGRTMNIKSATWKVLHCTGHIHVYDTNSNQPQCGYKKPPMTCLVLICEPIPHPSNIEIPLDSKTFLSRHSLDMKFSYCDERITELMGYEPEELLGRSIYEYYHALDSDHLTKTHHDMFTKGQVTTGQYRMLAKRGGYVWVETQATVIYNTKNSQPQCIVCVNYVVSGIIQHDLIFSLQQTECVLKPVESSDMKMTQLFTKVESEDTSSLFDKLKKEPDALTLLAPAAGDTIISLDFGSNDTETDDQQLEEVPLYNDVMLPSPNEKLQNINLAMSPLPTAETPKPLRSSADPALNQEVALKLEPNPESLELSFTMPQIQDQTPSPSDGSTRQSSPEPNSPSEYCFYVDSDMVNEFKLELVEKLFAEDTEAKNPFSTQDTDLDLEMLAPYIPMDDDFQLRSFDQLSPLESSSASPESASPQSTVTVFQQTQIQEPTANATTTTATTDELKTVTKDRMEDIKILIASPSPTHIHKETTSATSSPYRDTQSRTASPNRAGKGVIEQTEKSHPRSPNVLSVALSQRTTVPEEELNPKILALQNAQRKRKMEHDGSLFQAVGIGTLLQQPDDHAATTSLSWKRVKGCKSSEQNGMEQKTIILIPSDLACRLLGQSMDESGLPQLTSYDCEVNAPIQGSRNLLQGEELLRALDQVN
Sequence of Hepatocyte nuclear factor 6 (Homo sapiens) (Q9UBC0 whole entry, looked up, the tested form may be a part): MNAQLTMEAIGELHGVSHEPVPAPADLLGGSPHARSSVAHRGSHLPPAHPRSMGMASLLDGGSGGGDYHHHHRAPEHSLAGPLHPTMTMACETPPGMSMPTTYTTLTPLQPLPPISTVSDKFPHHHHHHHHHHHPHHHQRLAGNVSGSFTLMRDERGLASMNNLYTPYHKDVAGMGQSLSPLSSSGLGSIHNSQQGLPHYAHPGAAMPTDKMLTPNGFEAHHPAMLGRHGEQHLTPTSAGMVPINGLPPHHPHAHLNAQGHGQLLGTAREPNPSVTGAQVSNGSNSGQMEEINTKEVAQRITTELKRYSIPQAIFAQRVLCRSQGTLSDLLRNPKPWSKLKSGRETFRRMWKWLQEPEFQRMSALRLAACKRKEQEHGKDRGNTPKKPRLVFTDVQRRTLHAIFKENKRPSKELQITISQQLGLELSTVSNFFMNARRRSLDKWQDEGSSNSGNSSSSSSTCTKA
Sequence of Bile acid receptor (Homo sapiens) (Q96RI1 whole entry, looked up, the tested form may be a part): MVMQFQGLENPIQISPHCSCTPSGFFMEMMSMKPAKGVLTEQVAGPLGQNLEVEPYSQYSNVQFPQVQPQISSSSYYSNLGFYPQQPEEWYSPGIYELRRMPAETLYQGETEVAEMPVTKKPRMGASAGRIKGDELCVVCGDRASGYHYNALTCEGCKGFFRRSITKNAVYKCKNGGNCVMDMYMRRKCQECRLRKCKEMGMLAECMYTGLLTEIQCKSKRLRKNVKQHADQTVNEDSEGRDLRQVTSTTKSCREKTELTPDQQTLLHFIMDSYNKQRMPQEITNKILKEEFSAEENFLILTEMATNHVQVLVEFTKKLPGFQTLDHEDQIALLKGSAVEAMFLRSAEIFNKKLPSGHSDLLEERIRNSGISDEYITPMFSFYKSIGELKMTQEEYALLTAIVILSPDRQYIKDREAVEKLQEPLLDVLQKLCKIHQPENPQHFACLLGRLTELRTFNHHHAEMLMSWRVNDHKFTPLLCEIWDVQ
Sequence of Heat shock factor protein 1 (Homo sapiens) (Q00613 whole entry, looked up): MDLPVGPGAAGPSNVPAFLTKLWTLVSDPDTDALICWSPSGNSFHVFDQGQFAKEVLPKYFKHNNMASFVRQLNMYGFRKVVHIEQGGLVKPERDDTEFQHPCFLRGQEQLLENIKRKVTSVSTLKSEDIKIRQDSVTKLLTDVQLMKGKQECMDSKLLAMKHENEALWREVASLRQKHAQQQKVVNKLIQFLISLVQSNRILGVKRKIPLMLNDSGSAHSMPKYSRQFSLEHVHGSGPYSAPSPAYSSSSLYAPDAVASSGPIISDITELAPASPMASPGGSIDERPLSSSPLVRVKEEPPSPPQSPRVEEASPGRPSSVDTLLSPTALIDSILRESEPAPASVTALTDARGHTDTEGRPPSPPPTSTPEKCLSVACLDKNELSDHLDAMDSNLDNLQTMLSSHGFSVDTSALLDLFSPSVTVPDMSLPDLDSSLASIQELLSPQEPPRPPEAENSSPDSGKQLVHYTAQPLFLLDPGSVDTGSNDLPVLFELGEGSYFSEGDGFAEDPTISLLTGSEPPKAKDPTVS

In the case of `CCCOC(=O)c1ccc(C(=O)OCCC)nc1`, the outcome in experiment [1], in [2], in experiment [3], in experiment [4], in [5] and in [6] was inactive. Moreover, the compound was called inactive in experiment [7], in experiment [8], in experiment [9], in [10], in experiment [11] and in experiment [12]. In addition, the result in [13], in experiment [14], in experiment [15], in experiment [16], in experiment [17] and in experiment [18] was inactive. Also, the result in experiment [19] was inactive.

Turning to `CCCCOC(=O)[C@@H](C)Oc1ccc(Oc2ccc(C(F)(F)F)cn2)cc1`, the result in [1], in experiment [2], in [3], in [4], in experiment [5] and in experiment [6] was inactive. Also, the outcome in experiment [7], in experiment [8], in experiment [9], in [10], in experiment [11] and in [12] was inactive. The compound was classed as inactive in experiment [13], in experiment [14], in experiment [15], in experiment [16], in [18] and in experiment [20].

In the case of `N[C@@H](Cc1cc(I)c(Oc2ccc(O)c(I)c2)c(I)c1)C(=O)O`, the result in experiment [1], in [2], in experiment [3], in [4], in [5] and in [6] was inactive. Besides, the compound was classed as inactive in experiment [7], in experiment [8], in [9], in experiment [11], in experiment [12] and in experiment [13]. The call in [14], in experiment [15], in experiment [16], in experiment [18] and in [20] was inactive. The AC50 in experiment [6] is 1.32 µM (active); in experiment [15], 16.3 µM (active) and 19.5 µM (active) and 1.93 µM (active); in [18], 50.6 µM (active) and 23.7 µM (active) and 94 µM (active).
